Results from PubChem BioAssay (NCI).
The panel holds about 83,000 compounds, 20% with a hit somewhere; the sample as a whole holds those more often.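 A percent growth of 40 corresponds to 60% growth inhibition; 0 means no net growth; -100 means all cells died. Active threshold: below 10.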 Calls of active or inactive are those of the source.

Key:
Test in all cases: NCI-60 one-dose screen, 48 h (100 = growth as untreated, 0 = no growth, -100 = all killed)
Conditions in all cases: 10 µM unless noted
NCI-H23 lung = system: NCI-H23 lung
NCI-H226 lung = system: NCI-H226 lung
NCI-H322M lung = system: NCI-H322M lung
HOP-62 NSCLC = system: HOP-62 NSCLC
NCI-H460 lung = system: NCI-H460 lung
HOP-92 NSCLC = system: HOP-92 NSCLC
NCI-H522 lung = system: NCI-H522 lung
A549/ATCC NSCLC = system: A549/ATCC NSCLC
786-0 renal = system: 786-0 renal
COLO 205 colon = system: COLO 205 colon

Measured: growth

CC1=C(C)C(=O)C(Nc2cccc(C(=O)OC(C)(C)C)c2)=CC1=O
inactive: NCI-H23 lung 28.8% | NCI-H226 lung 64.5% | NCI-H322M lung 94.5% | HOP-62 NSCLC 78.4% | NCI-H460 lung 93.1% | HOP-92 NSCLC 78.8% | NCI-H522 lung 82.2% | A549/ATCC NSCLC 106% | 786-0 renal 89.9% | COLO 205 colon 107%

CCc1cc(O)ccc1Nc1cc(-c2ccc(-n3cccn3)cc2)[nH]n1
inactive: NCI-H23 lung 74.7% | NCI-H226 lung 87.3% | NCI-H322M lung 64% | HOP-62 NSCLC 37% | NCI-H460 lung 45% | HOP-92 NSCLC 139% | NCI-H522 lung 38% | A549/ATCC NSCLC 56.2% | 786-0 renal 84.9% | COLO 205 colon 49.8%

CCCCOc1ccc(S(=O)(=O)N2CCN(c3nc(C)cc(N4CCOCC4)n3)CC2)cc1
inactive: NCI-H23 lung 41.7% | NCI-H226 lung 67.2% | NCI-H322M lung 62.2% | HOP-62 NSCLC 59% | HOP-92 NSCLC 18.2% | NCI-H522 lung 88.8% | A549/ATCC NSCLC 27.3% | 786-0 renal 33.4%
active: NCI-H460 lung 1.22% | COLO 205 colon 5.81%

COc1ccc(-c2cc(-c3ccc(N4CCOCC4)cc3)n3c(n2)nc2ccccc23)cc1OC
inactive: NCI-H23 lung 98% | NCI-H226 lung 85.7% | NCI-H322M lung 94.6% | HOP-62 NSCLC 94.8% | NCI-H460 lung 86.3% | NCI-H522 lung 87.7% | A549/ATCC NSCLC 82.5% | 786-0 renal 84.7% | COLO 205 colon 108%
active: HOP-92 NSCLC -4.32%

CC(=O)c1cc(C(=O)N2c3ccccc3Sc3ccccc32)n2c1ccc1ccccc12
active: NCI-H522 lung -1.14%
inactive: NCI-H23 lung 79.1% | NCI-H226 lung 60.4% | NCI-H322M lung 89.9% | HOP-62 NSCLC 56% | NCI-H460 lung 37.9% | HOP-92 NSCLC 85.2% | A549/ATCC NSCLC 59% | 786-0 renal 60.6% | COLO 205 colon 40%

O=C1Nc2ccc(F)cc2/C1=C\C(=O)c1ccc(NS(=O)(=O)c2ccccc2)cc1
inactive: NCI-H23 lung 84.3% | NCI-H226 lung 95.6% | NCI-H322M lung 93.8% | HOP-62 NSCLC 103% | NCI-H460 lung 101% | HOP-92 NSCLC 82.7% | NCI-H522 lung 70.2% | A549/ATCC NSCLC 97.4% | 786-0 renal 98.6% | COLO 205 colon 113%

CN(C)CCNc1ccc2ncc(C#Cc3cncc(C(=O)Nc4ccc(CN5CCN(C)CC5)c(C(F)(F)F)c4)c3)n2n1
inactive: NCI-H226 lung 33.4% | A549/ATCC NSCLC 29.1%
active: NCI-H23 lung -62.4% | NCI-H322M lung 6.14% | HOP-62 NSCLC -37.2% | NCI-H460 lung 9.62% | HOP-92 NSCLC -4.93% | NCI-H522 lung -61.8% | 786-0 renal 4.34% | COLO 205 colon -32.3%

CCOC(=O)c1cccc(NC2=C(Cl)C(=O)c3nc(C)ccc3C2=O)c1
inactive: NCI-H23 lung 65.2% | NCI-H226 lung 89.5% | NCI-H322M lung 104% | HOP-62 NSCLC 112% | NCI-H460 lung 100% | HOP-92 NSCLC 108% | NCI-H522 lung 88.4% | A549/ATCC NSCLC 101% | 786-0 renal 103% | COLO 205 colon 120%

O=C(CCCCCCNC(=O)C(O)(O)C(F)(F)F)Nc1ccc(-c2ccccc2)cc1
inactive: NCI-H226 lung 39.4% | NCI-H322M lung 28.2% | 786-0 renal 22.8%
active: NCI-H23 lung 9.87% | HOP-62 NSCLC -4.5% | NCI-H460 lung 7.65% | HOP-92 NSCLC -13.6% | NCI-H522 lung -30.9% | A549/ATCC NSCLC 8.66% | COLO 205 colon -61.9%

COc1ccc(C2CC(c3cccc(OCCCCOc4cccc(C5=NOC(c6ccc(OC)cc6)C5)c4)c3)=NO2)cc1 (stereo not given)
inactive: NCI-H23 lung 103% | NCI-H226 lung 100% | NCI-H322M lung 94.7% | HOP-62 NSCLC 105% | NCI-H460 lung 102% | HOP-92 NSCLC 104% | NCI-H522 lung 86.4% | A549/ATCC NSCLC 88.5% | 786-0 renal 99.1% | COLO 205 colon 100%

COc1cc(/C=N\NC(=O)c2ccc3nc(-c4ccc(Br)cc4)[nH]c3c2)cc(OC)c1OC
inactive: NCI-H23 lung 40.2% | NCI-H226 lung 48.7% | NCI-H322M lung 76.8% | HOP-62 NSCLC 72.6% | NCI-H460 lung 42.3% | HOP-92 NSCLC 34.4% | NCI-H522 lung 45.4% | A549/ATCC NSCLC 72.5% | 786-0 renal 38.4% | COLO 205 colon 32.5%

N/C(=N\C(N)=N\c1nc2ccccc2s1)c1ccc(Cl)cc1
active: HOP-62 NSCLC 1.11%
inactive: NCI-H23 lung 75.1% | NCI-H226 lung 77.8% | NCI-H322M lung 88.3% | NCI-H460 lung 52.5% | HOP-92 NSCLC 84.6% | NCI-H522 lung 80.8% | A549/ATCC NSCLC 20.9% | 786-0 renal 102% | COLO 205 colon 104%

C#Cc1nc(/C=C\CCCCCCC(=O)NO)cs1
inactive: NCI-H226 lung 74.2% | NCI-H322M lung 78.4% | HOP-62 NSCLC 79.7% | NCI-H460 lung 55.4% | A549/ATCC NSCLC 67.6% | COLO 205 colon 84.7%
active: NCI-H23 lung -63.5% | HOP-92 NSCLC -75.3% | NCI-H522 lung -59.8% | 786-0 renal -78.5%

CN1CCN(Cc2ccc(NC(=O)c3cncc(C#Cc4cnc5ccc(O[C@@H]6CCOC6)nn45)c3)cc2C(F)(F)F)CC1
active: NCI-H23 lung -65.2% | NCI-H226 lung -60.7% | NCI-H322M lung -49.3% | HOP-62 NSCLC -79.1% | NCI-H460 lung -83.3% | HOP-92 NSCLC -39.6% | NCI-H522 lung -72% | A549/ATCC NSCLC -76.8% | 786-0 renal -87.9% | COLO 205 colon -77.4%

Brc1cccc(-c2cc(-c3cnc4c(c3)OCCO4)n[nH]2)c1
inactive: NCI-H23 lung 52.4% | NCI-H226 lung 65.6% | NCI-H322M lung 45.2% | HOP-62 NSCLC 65% | NCI-H460 lung 17.4% | HOP-92 NSCLC 101% | NCI-H522 lung 19.6% | A549/ATCC NSCLC 36.8% | 786-0 renal 79% | COLO 205 colon 34.9%

C=C(C)[C@@H]1CC[C@]2(COCCCNCCCN)CC[C@]3(C)[C@H](CC[C@@H]4[C@@]5(C)CC[C@H](O)C(C)(C)[C@@H]5CC[C@]43C)[C@@H]12
active: NCI-H23 lung -64.7% | NCI-H226 lung 4.38% | NCI-H322M lung -90.2% | HOP-62 NSCLC -51.3% | NCI-H460 lung -77.3% | HOP-92 NSCLC -76.2% | NCI-H522 lung -54.6% | A549/ATCC NSCLC -48.7% | 786-0 renal -81.3% | COLO 205 colon -65.9%

C#CCOc1ccc(-c2csc(NC(=O)C=C)n2)cc1NS(=O)(=O)c1cccc2c(N(C)C)cccc12
inactive: NCI-H23 lung 56.4% | NCI-H226 lung 33.1% | NCI-H322M lung 87.6% | HOP-62 NSCLC 93.2% | NCI-H460 lung 81.2% | NCI-H522 lung 29.9% | A549/ATCC NSCLC 65.4% | COLO 205 colon 67.6%
active: HOP-92 NSCLC 0.234% | 786-0 renal 8.71%

O=C1Nc2ccccc2/C1=C/c1ccc(OCC(=O)c2ccccc2)cc1
inactive: NCI-H23 lung 101% | NCI-H226 lung 89% | NCI-H322M lung 98% | HOP-62 NSCLC 99.7% | NCI-H460 lung 102% | HOP-92 NSCLC 97.1% | NCI-H522 lung 104% | A549/ATCC NSCLC 99.5% | 786-0 renal 107% | COLO 205 colon 117%

COc1cc2c3c(cc4c5c(ccc4c3c1OC)OCO5)N(CCN(C)C)C2=O
active: NCI-H23 lung -17.8% | NCI-H226 lung -58.8% | NCI-H322M lung 0.11% | HOP-62 NSCLC 6.73% | NCI-H460 lung -20.5% | HOP-92 NSCLC -9.11% | NCI-H522 lung -6.46% | A549/ATCC NSCLC 0.384% | 786-0 renal -16.2% | COLO 205 colon -10.7%

C#CCOc1cccc(/C(N)=N/C(N)=N/c2nc3ccccc3s2)c1
inactive: NCI-H23 lung 50.2% | NCI-H226 lung 68.1% | NCI-H322M lung 96.3% | NCI-H460 lung 90.5% | HOP-92 NSCLC 125% | NCI-H522 lung 96.9% | A549/ATCC NSCLC 10.8% | 786-0 renal 107% | COLO 205 colon 119%
active: HOP-62 NSCLC -36.3%

CCCCCN1C(=O)/C(=c2\sc3n(c2=O)C2C(NN=3)N(CC)C(=O)N2CC)c2cccc(C)c21 (stereo not given)
inactive: NCI-H23 lung 70% | NCI-H226 lung 42.4% | NCI-H322M lung 82.7% | HOP-62 NSCLC 44.2% | NCI-H460 lung 30.9% | HOP-92 NSCLC 70.2% | NCI-H522 lung 30.4% | A549/ATCC NSCLC 68.6% | 786-0 renal 76% | COLO 205 colon 38.7%

Cc1ccc2c(n1)C(=O)C(Cl)=C(Nc1ccc(C(F)(F)F)cc1)C2=O
active: NCI-H522 lung -18.8%
inactive: NCI-H23 lung 68.5% | NCI-H226 lung 89.5% | NCI-H322M lung 107% | HOP-62 NSCLC 97.2% | NCI-H460 lung 101% | HOP-92 NSCLC 71.3% | A549/ATCC NSCLC 102% | 786-0 renal 34% | COLO 205 colon 16.7%

CN1CCN(Cc2ccc(/C=N/Nc3ccnc4cc(Cl)ccc34)cc2)CC1
inactive: NCI-H23 lung 89.2% | NCI-H226 lung 88.4% | NCI-H322M lung 87.5% | HOP-62 NSCLC 80.5% | NCI-H460 lung 83.1% | HOP-92 NSCLC 64.3% | NCI-H522 lung 101% | A549/ATCC NSCLC 83.7% | 786-0 renal 77.7% | COLO 205 colon 93.2%

Brc1ccc(-c2cc(-c3ccc4c(c3)OC=CO4)n[nH]2)s1
inactive: NCI-H23 lung 87.4% | NCI-H226 lung 95.1% | NCI-H322M lung 96.2% | HOP-62 NSCLC 82% | NCI-H460 lung 96.4% | HOP-92 NSCLC 99.7% | NCI-H522 lung 73.8% | A549/ATCC NSCLC 89.9% | 786-0 renal 104% | COLO 205 colon 97.1%

COc1ccc(OC)c(CCn2cncc2-c2c[nH]c3ccc(Cl)cc23)c1
inactive: NCI-H23 lung 38.1% | NCI-H226 lung 59.5% | NCI-H322M lung 88.4% | HOP-62 NSCLC 49.5% | NCI-H460 lung 46.1% | HOP-92 NSCLC 20.8% | A549/ATCC NSCLC 33.3% | 786-0 renal 69.7% | COLO 205 colon 29.8%
active: NCI-H522 lung 3.34%

CC(O)c1cccc(/C(N)=N/C(N)=N/c2nc3ccccc3s2)c1 (stereo not given)
inactive: NCI-H23 lung 91.6% | NCI-H226 lung 85.9% | NCI-H322M lung 97.4% | HOP-62 NSCLC 98.6% | NCI-H460 lung 85.4% | HOP-92 NSCLC 97.6% | NCI-H522 lung 96.9% | A549/ATCC NSCLC 82% | 786-0 renal 101% | COLO 205 colon 109%
